Mtb BioA inh – blocks M. tuberculosis BioA enzyme activity. 360,000 tested, 0.096% active. purified M. tuberculosis BioA enzyme, plate reader. inhibition, % at 9.99 µM; in the data active = inhibition above about 40%
Vc quorum ag – quorum light induction in luxS cqsA deficient V. cholerae | V. cholerae BH1578 lux reporter, luminescence, 6 h | activation, % at 18.7 µM | 350,000 tested, 0.16% active | AID 588436; in the data active = activation mostly above about 9.7%, no sharp cut-off
GDH-TPI counter – GDH-TPI coupled enzyme inhibition counter-screen; GDH-TPI coupled enzyme counterscreen, NADH absorbance; inhibition, % at 4.8 µM; 360,000 tested, 1.2% active; AID 588335; in the data active = inhibition above about 30%
FBA Mtb inh – inhibitors of M. tuberculosis fructose-bisphosphate aldolase; P9WQA3; 360,000 tested, 2.3% active; purified M. tuberculosis FBA, fluorescence read-out; inhibition, % at 1 µM; in the data active = inhibition above about 27%
Target sequence (P9WQA3 whole entry, looked up): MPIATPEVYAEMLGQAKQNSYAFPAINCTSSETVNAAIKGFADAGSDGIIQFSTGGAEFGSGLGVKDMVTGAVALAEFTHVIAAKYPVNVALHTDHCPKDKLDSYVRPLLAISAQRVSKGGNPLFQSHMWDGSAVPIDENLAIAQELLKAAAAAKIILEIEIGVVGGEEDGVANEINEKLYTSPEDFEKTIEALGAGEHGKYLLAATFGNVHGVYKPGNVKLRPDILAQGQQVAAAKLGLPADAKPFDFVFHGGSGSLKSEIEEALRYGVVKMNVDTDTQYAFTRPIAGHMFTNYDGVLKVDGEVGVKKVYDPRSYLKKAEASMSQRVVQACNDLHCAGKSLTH
Of the large screens only hits and unclear results are named; the others gave an inactive call. Compounds with a hit are over-represented: about 3% of the library has one in this group of screens.

CC(/C=C/C=C/c1ccccc1)=N/NC(=O)CNc1ccc(C)cc1	GDH-TPI counter 33.2
CCOc1ccc(Nc2nc3ccccc3n3cnnc23)cc1	GDH-TPI counter 32 (no result: Mtb BioA inh)
COc1ccc2c(CC(=O)NC(Cc3ccc(Cl)cc3)C(=O)O)cc(=O)oc2c1C (configuration not stated)	FBA Mtb inh 121.0
CC(C(=O)NCC1CCCO1)N(C(=O)c1snc(C(N)=O)c1N)c1cccc(F)c1 (configuration not stated)	none (no result: Vc quorum ag)
C[C@@H]1CN([C@@H](C)CO)C(=O)Cc2cc(NC(=O)C3CCCCC3)ccc2O[C@@H]1CN(C)C(=O)NC1CCCCC1	none (no result: Vc quorum ag, GDH-TPI counter, FBA Mtb inh)
Cc1ccc2nc(-c3ccncc3)c(Nc3ccccc3)n2c1	none
N#C/C(=C(/O)c1ccc([N+](=O)[O-])o1)c1nc2ccccc2[nH]1	Vc quorum ag 34.6 (no result: Mtb BioA inh)
COP(=O)(OC)c1nc(-c2cccc3ccccc23)oc1NCCc1ccccc1	FBA Mtb inh active (no result: Mtb BioA inh)
O=[N+]([O-])c1ccc(O)c(/C=N/Nc2nn[nH]n2)c1	none
CCOc1ccc2nc(-c3ccccc3)[nH]c2c1	FBA Mtb inh 189 (no result: Mtb BioA inh)
COc1cccc2[nH]c3c(N4CCC(C(N)=O)CC4)ncnc3c12	FBA Mtb inh 183 (no result: Mtb BioA inh)
Cc1oc2c(O)c(O)ccc2c(=O)c1-c1ccccc1	none
CC(C)NC(=O)Nc1ccc2c(c1)C(=O)N([C@H](C)CO)C[C@H](C)[C@@H](CN(C)C(=O)NC1CCCCC1)OCCCC[C@@H](C)O2	none (no result: Vc quorum ag, GDH-TPI counter, FBA Mtb inh)
Cc1cc(NC(=O)COc2ccccc2)n(-c2ccccc2)n1	none
COc1cc(/C=N/NC(=S)N/N=C/c2cc(OC)c(OC)c(OC)c2)cc(OC)c1OC	GDH-TPI counter 45.3 (no result: Mtb BioA inh)
C[C@@H]1CN([C@H](C)CO)C(=O)Cc2cc(NS(=O)(=O)c3ccccc3)ccc2O[C@@H]1CN(C)Cc1ccc(C(=O)Nc2ccccc2N)cc1	none (no result: Vc quorum ag, GDH-TPI counter, FBA Mtb inh)
C[C@H](CO)N1C[C@H](C)[C@@H](CN(C)S(=O)(=O)c2cn(C)cn2)Oc2c(NS(=O)(=O)c3ccc(Cl)cc3)cccc2C1=O	none (no result: Vc quorum ag, GDH-TPI counter, FBA Mtb inh)
Cc1c(N=Cc2nc3ccccc3[nH]2)c(=O)n(-c2ccccc2)n1C	GDH-TPI counter 42 (no result: Vc quorum ag)
Cn1c(CC(=O)NNC(=O)c2ccc(F)cc2F)nc2ccccc21	none
C[C@@H]1CN([C@@H](C)CO)S(=O)(=O)c2ccc(/C=C/c3ccccc3)cc2O[C@H]1CN(C)C(=O)c1ccccc1	none (no result: Vc quorum ag, GDH-TPI counter, FBA Mtb inh)
N#C/C(=C\c1ccc(-c2ccccc2[N+](=O)[O-])o1)C(N)=O	GDH-TPI counter 41.3 (no result: Mtb BioA inh)
O=C(N[C@H]1CC[C@@H](CC(=O)N2CCc3ccccc3C2)O[C@@H]1CO)C1CCOCC1	none (no result: Vc quorum ag, GDH-TPI counter, FBA Mtb inh)
COc1ccc(NC(=O)Nc2ccc3c(c2)CC(=O)N([C@H](C)CO)C[C@@H](C)[C@H](CN(C)Cc2ccc(-c4ccccc4)cc2)O3)cc1	none (no result: Vc quorum ag, GDH-TPI counter, FBA Mtb inh)
O=C([C@H]1[C@H](CO)[C@H]2Cn3c(ccc(-c4cccnc4)c3=O)[C@@H]1N2Cc1ccncc1)N1CCOCC1	none (no result: Vc quorum ag, GDH-TPI counter, FBA Mtb inh)
CC(=O)c1ccc(Nc2cc(C)nc3nc(C)nn23)cc1	GDH-TPI counter 31
Cc1ccc(NC(=O)C2CC(=O)N/C(=N/N=C/c3ccco3)S2)cc1C (configuration not stated)	GDH-TPI counter 52
Cc1cc(=O)oc2cc(OCc3ccc(C(=O)N4CCN(c5ccc([N+](=O)[O-])cc5)CC4)cc3)ccc12	none (no result: Mtb BioA inh)
O=C(CSc1nnc2n1CCCN2)c1ccc([N+](=O)[O-])cc1	none (no result: Mtb BioA inh)
O=C(CC1N=C2c3ccccc3N=C(SCc3ccc(F)cc3)N2C1=O)NCc1ccco1 (configuration not stated)	Vc quorum ag 16.7
C[C@@H]1CN([C@@H](C)CO)C(=O)c2cc(C3=CCCC3)cnc2O[C@H]1CN(C)C(=O)c1ccc2c(c1)OCO2	none (no result: Vc quorum ag, GDH-TPI counter, FBA Mtb inh)
COc1ccc2[nH]c3c(=O)n(CCc4ccccc4)cnc3c2c1	FBA Mtb inh 95 (no result: Mtb BioA inh)
CC(C)c1ccc2oc(-c3ccc(NC(=O)c4ncn[nH]4)cc3)nc2c1	none (no result: Mtb BioA inh, GDH-TPI counter, FBA Mtb inh)
C#CCSc1nnnn1-c1ccc(OCC)cc1	Vc quorum ag 607
Clc1ccc(-c2cn3cccnc3n2)cc1	FBA Mtb inh active (no result: Mtb BioA inh)
C[C@@H]1CCCCO[C@@H](CN(C)C(=O)Nc2ccccc2)[C@H](C)CN([C@H](C)CO)C(=O)c2cc(NS(=O)(=O)c3cccs3)ccc2O1	none (no result: Vc quorum ag, GDH-TPI counter, FBA Mtb inh)
CN(C)c1ccc(C=NN2C(=O)CSC2=S)c(Cl)c1	GDH-TPI counter 35.9
C=CC(=O)Nc1cccc(Oc2ccnc(Nc3ccc(N4CCN(C)CC4)cc3)n2)c1	none
O=C(N/N=C/c1ccccn1)c1ccc(Cl)cc1	none
O=c1[nH]cccc1-c1nc2ccccc2[nH]1	GDH-TPI counter 42, FBA Mtb inh active
COc1cc2c3nnc(-c4ccc(F)cc4)c-3cn(Cc3cccc(F)c3)c2cc1OC	FBA Mtb inh 46.0 (no result: Mtb BioA inh, Vc quorum ag)
CCOC(=O)c1sc2c(c1C)C(c1cccs1)C1=C(CCCC1=O)N2 (configuration not stated)	FBA Mtb inh active (no result: Mtb BioA inh)
C=CCNc1sc(C(=O)C(C)(C)C)c(N)c1C#N	GDH-TPI counter 40.0
CC(=O)c1ccc(Nc2nc(C(C)N)cs2)cc1 (configuration not stated)	GDH-TPI counter 31.2
CCOC(=O)C1=C(C)NC(C)=C(C(=O)OCC)C1c1cccs1	none (no result: Mtb BioA inh)
C[C@@H]1CN([C@@H](C)CO)C(=O)c2cc(NC(=O)Nc3ccc(C(F)(F)F)cc3)ccc2O[C@@H]1CN(C)Cc1ccc(-c2ccccc2)cc1	none (no result: Vc quorum ag, GDH-TPI counter, FBA Mtb inh)
COc1ccc(CCNc2oc(-c3cccc4ccccc34)nc2P(=O)(OC)OC)cc1OC	FBA Mtb inh 188
O=C(/C=C/c1cccs1)Nc1ccncc1	GDH-TPI counter 35.8 (no result: Mtb BioA inh)
COc1cc2c(cc1OC)-c1cc3ccc(OC)c(OC)c3c[n+]1CC2	GDH-TPI counter 59
C[C@@H]1CN([C@@H](C)CO)S(=O)(=O)c2ccc(C#Cc3ccccc3F)cc2O[C@@H]1CN(C)CC1CCOCC1	none (no result: Vc quorum ag, GDH-TPI counter, FBA Mtb inh)
Cc1c(CC(=O)O)c(=O)oc2cc3c(cc12)CCC(C)(C)O3	FBA Mtb inh active
C[C@H](CO)N1C[C@H](C)[C@@H](CN(C)C(=O)CCC(F)(F)F)OCCCC[C@H](C)Oc2ccc(NC(=O)c3ccccc3)cc2C1=O	none (no result: Vc quorum ag, GDH-TPI counter, FBA Mtb inh)
NS(=O)(=O)c1ccc(N2C(=O)C(=O)/C(=C(/O)c3ccccc3)C2c2ccc(Cl)cc2)cc1 (configuration not stated)	GDH-TPI counter 39
Cc1c(CC(=O)NCCCCCC(=O)O)c(=O)oc2cc3c(cc12)CCC(C)(C)O3	FBA Mtb inh 187.0
CC(C)C#Cc1ccc2c(c1)O[C@H](CN(C)C(=O)Cc1ccccn1)[C@@H](C)CN([C@@H](C)CO)S2(=O)=O	none (no result: Vc quorum ag, GDH-TPI counter, FBA Mtb inh)
COCC(=O)N(C[C@@H]1[C@@H](c2ccccc2)[C@H](CO)N1C(=O)NC(C)C)C(C)C	none (no result: Vc quorum ag, GDH-TPI counter, FBA Mtb inh)
O=C(N/N=C/c1cc2c(cc1Br)OCO2)c1ccccn1	GDH-TPI counter 31
CCCc1cc(=O)oc2cc(C)cc(OCC(=O)N[C@@H](CSCc3ccccc3)C(=O)O)c12	FBA Mtb inh 39.2
Cn1c(=O)c2cc(NC(=O)NCCc3ccccc3)ccc2n1Cc1ccccc1	FBA Mtb inh 127.2
COc1cccc(CNC(=O)[C@H]2[C@H](CO)[C@H]3Cn4c(cccc4=O)[C@@H]2N3C(=O)C2CCCCC2)c1	none (no result: Vc quorum ag, GDH-TPI counter, FBA Mtb inh)
CO[C@H]1CN(C)C(=O)c2cc(NC(C)=O)ccc2OC[C@H](C)N(CC2CC2)C[C@H]1C	none (no result: Vc quorum ag, GDH-TPI counter, FBA Mtb inh)
N#C/C(=C(/O)CSc1ccccn1)c1nc2ccccc2s1	none (no result: Mtb BioA inh)
COc1ccc(-c2c(C)c3ccc(OCC(C)=O)cc3oc2=O)cc1	none (no result: GDH-TPI counter, FBA Mtb inh)
CCN(CC)Cc1nc2nc(Cl)c(Cl)nc2[nH]1	GDH-TPI counter 37
CCC(C)c1ccc2oc(-c3ccc(NC(=O)c4ncn[nH]4)cc3)nc2c1 (configuration not stated)	GDH-TPI counter 31.0
